# About 3,300 (8.5%) of roughly 39,000 compounds were called active. The full list was thinned out, with actives kept by preference.
# System: HepG2
# Assay: cytotoxicity call (relative viability < 0.9)
# Conditions: 10 µM
row,Structure (SMILES),cytotoxicity call
1,Nc1ccccc1N1CCNCC1,inactive
2,C[C@H](O)[C@@]12[C@H]3CC=C[C@@H]1N2CC3 (some centres undefined),inactive
3,CCCCC(=O)N1C[C@@H]2CCNC[C@@H]21,inactive
4,CC(C)(C)[C@]1(O)C[C@@H]2OC(=O)C[C@]23C(=O)O[C@@H]2OC(=O)[C@H](O)[C@]231,inactive
5,CCN1C(=O)/C(=C/c2ccc[nH]2)C(=O)NC1=S,inactive
6,C[C@@H](N)Cc1cccc(O)c1,inactive
7,[N-]=[N+]=NCC(=O)Nc1ccon1,inactive
8,CC(C)N1CCO[C@H]2CN(C(=O)N(C)C)C[C@@H]21,inactive
9,Cc1nccc2c1[nH]c1ccccc12 [listing 2 of 2 here],inactive
10,C[C@@H]1CN([C@H](C)CO)C(=O)CCCn2nncc2CO[C@H]1CN(C)C(=O)Oc1ccc2ccccc2c1,inactive
11,C[C@]12CC/C(=N\OCCN)C[C@@H]1C(=O)C[C@@H]1[C@@H]2CC[C@]2(C)C(=O)CC[C@@H]12,inactive
12,Cc1cc(CCN)on1,inactive
13,C[N+]1(C)C2CC(OC(=O)C(CO)c3ccccc3)CC1C1OC12.[Br-] (centres undefined),inactive
14,Cc1ccnc(N2CCNCC2)c1,inactive
15,[NH2][Pt]1([NH2])[O]C(=O)C2(CCC2)C(=O)[O]1,inactive
16,Cc1cc(O)c2c(=O)c3c(O)cc(O)c4c5c(O)cc(O)c6c(=O)c7c(O)cc(C)c8c1c2c(c34)c(c78)c65,active
17,CO/C1=C\C(C)=C\[C@@H](C)[C@@H](O)[C@@H](C)C/C(C)=C/C=C/[C@H](OC)[C@@H]([C@@H](C)[C@@H](O)[C@H](C)C(=O)/C=C/[C@H](C)[C@H](O)C(C)C)OC1=O,inactive
18,NC(=O)[C@H]1CNC(=O)C1,inactive
19,CC12CCC3C(CCC4(O)CC(O)CCC34C=O)C1(O)CCC2C1=CC(=O)OC1 (centres undefined),active
20,O=C1C=C2C(=CCO[C@@H]2O)O1,inactive

row,Structure (SMILES),cytotoxicity call
1,c1cc2c(c(N3CCNCC3)c1)OCCO2,inactive
2,CN(C)[C@@H]1C(=O)[C@H](C(N)=O)C(=O)[C@@]2(O)C(=O)[C@@H]3C(=O)c4c(O)cccc4[C@@](C)(O)[C@H]3C[C@@H]12,inactive
3,Nc1ncccc1CN1CC[C@]2(CC(=O)NC2=O)C1,inactive
4,Cc1nccc2c1[nH]c1cc(O)ccc12 [listing 2 of 2 here],inactive
5,C[C@H]1CN([C@@H](C)CO)C(=O)CCCn2cc(nn2)CO[C@@H]1CN(C)C(=O)Oc1cccc2ccccc12,inactive
6,CC(=O)OC(C)(C)/C=C/C(=O)C(C)(O)[C@H]1[C@H](O)C[C@@]2(C)[C@H]3CC=C4[C@@H](C[C@H](O)C(=O)C4(C)C)[C@]3(C)C(=O)C[C@]12C (some centres undefined),active
7,CCCN1CC(CSC)CC2c3cccc4[nH]cc(c34)CC21.CS(=O)(=O)O (centres undefined),inactive
8,CCC1C2CC3C4N(C)c5ccccc5C45CC(C2C5O)N3C1O (centres undefined),inactive
9,Br.CN1C2CC(OC(=O)C(CO)c3ccccc3)CC1C(O)C2 (racemic),inactive
10,COCC(=O)N1[C@@H]2Cn3c(ccc(C4=CCCC4)c3=O)[C@H]1[C@@H](C(=O)OC)[C@@H]2CO,inactive
11,O=C([O-])CCCO.[Na+],inactive
12,C#CC(C)(O)CC (centres undefined),inactive
13,CC1(C)CCC(C)(C)c2cc(-c3csc(CC#N)n3)ccc21,inactive
14,CCOC(=O)[C@H]1[C@@H](C=C(C)C)C1(C)C,inactive
15,CCC(C(N)=O)N1CCCC1=O (centres undefined),inactive
16,OCCN(CCO)CCO,inactive
17,COC(=O)CC1=C(C(=O)OC)[C@]2(C(=O)Nc3ccccc32)C(C(=O)OC)C(=N)O1 (some centres undefined),inactive
18,Cc1cc(C2=NO[C@](c3cc(Cl)cc(Cl)c3)(C(F)(F)F)C2)ccc1C(=O)NCC(=O)NCC(F)(F)F,inactive
19,O=S(=O)(O)O.Oc1cccc2cccnc12,active
20,Cn1ncnc2c(=O)n(C)c(=O)nc1-2,active

row,Structure (SMILES),cytotoxicity call
1,CN(CCC[C@@H](O)c1cccnc1)[NH2+][O-],inactive
2,C[N+](C)(C)CCCl,inactive
3,c1cc(N2CCNCC2)ccn1,inactive
4,CNC(=O)[C@@H]1COC[C@@H]2CN(CC(C)C)C[C@@H]21,inactive
5,Cc1[nH]c2ccc(O)cc2c1CCN,inactive
6,CN(C)C(=O)CN1CCN(C)C(=O)[C@]12CCN(c1ncccn1)C2,inactive
7,CCC1(O)C(=O)OCc2c1cc1n(c2=O)Cc2cc3ccccc3nc2-1 (centres undefined),active
8,COc1ccc2c(c1O)-c1c(OC)c(OC)cc3c1C(C2)N(C)CC3 (centres undefined),inactive
9,Cc1nccc2c1[nH]c1cc(O)ccc12 [listing 1 of 2 here],active
10,OC[C@@H]1[C@@H](O)[C@H](O)[C@H]2[C@@H](O)CCN21,inactive
11,COc1cccc(-c2ccc3c(CCN)c[nH]c3c2)c1,active
12,OCC(O)C1OC2OC(C(Cl)(Cl)Cl)OC2C1O (centres undefined),inactive
13,Cc1cccc([C@H](CN)N(C)C)c1,inactive
14,COc1ccc([C@@H](CN)C(C)C)cc1OC,inactive
15,Cl.NCC(=O)c1ccccc1,inactive
16,CNC(=O)Oc1ccc2c(c1)C1(C)CCN(C)C1N2C.O=C(O)c1ccccc1O (centres undefined),active
17,O=C([O-])Cc1ccccc1.[Na+],inactive
18,O=C(NCc1ccccn1)[C@]12CNC[C@H]1COC2,inactive
19,Cc1nccc2c1[nH]c1ccccc12 [listing 1 of 2 here],active
